Reference: PubChem BioAssay (NCATS)
Records with an inconclusive call do not appear. The list shows a part of the results. Calls of active or inactive are those of the source. Unless noted, calls follow the shape of the dose curve; as a rule, active = well fitted curve in the direction sought with a large enough effect; inconclusive = small, poorly fitted or top-dose-only effect, or another doubt; inactive = no such curve, though single readings can be large; an effect the other way counts as inactive or inconclusive.

Key:
[1] = molecular target: Rap guanine nucleotide exchange factor 3 (Homo sapiens) (UniProt O95398); test: Confirmatory qHTS for agonist of cAMP-regulated guanine nucleotide exchange factor 3 (EPAC1) (AID 1645881); also: nearly all actives have a fitted effect of over 75% in size; also: potency is read from the fitted curve at half-maximal effect;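 as to activation: EPAC1 catalysed release of BODIPY-GDP from Rap1B seen as fluorescence loss; 100% = effect of cAMP agonist control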
[2] = molecular target: Rap guanine nucleotide exchange factor 4 (Homo sapiens) (UniProt Q8WZA2); test: Confirmatory qHTS for agonist of cAMP-regulated guanine nucleotide exchange factor 4 (EPAC2) (AID 1645884);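 also: nucleotide exchange releases bodipy-GDP from Rap1 and this lowers its fluorescence; nearly all actives have a fitted effect of over 65% in size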; also: potency is read from the fitted curve at half-maximal effect; as to activation: % is scaled to controls: 0 for no effect and ±100 for the full control effect
[3] = molecular target: Rap guanine nucleotide exchange factor 3 (Homo sapiens) (UniProt O95398); test: Counterscreen qHTS for antagonist of cAMP-regulated guanine nucleotide exchange factor 3 (EPAC1) (AID 1645888);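 also: fluorescence loss as bound BODIPY-GDP is released from Rap1B; % of control where 0% means no effect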
Outline: (§1)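 Rap1B-BODIPY-GDP 250 nM + GDP 50 uM; cpds 7-pt, final 9.74 nM–152 uM (activator mode) or from 7.32 nM upwards (inhibitor mode); RT; FI 480/540 nm at 5 and 30 min, then ± cAMP, reread.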

[4] = molecular target: Rap guanine nucleotide exchange factor 3 (Homo sapiens) (UniProt O95398); test: Counterscreen qHTS for agonist of cAMP-regulated guanine nucleotide exchange factor 3 (EPAC1) (AID 1645889); also: nearly all actives have a fitted effect of over 40% in size; also: potency is read from the fitted curve at half-maximal effect; as to activation: % of control where 0% means no effect
Outline: as §1

[5] = molecular target: Mitogen-activated protein kinase 10 (Mus musculus) (UniProt Q61831); test: JNK3 AlphaScreen Assay (AID 530; active = well fitted curve in either direction with a large enough effect, not every such curve was filed as active;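 also: kinase came from lysate of stimulated human HepG2 cells; signal reports phosphorylation of biotinylated GST-cJun 1-79 at Ser73 with 10 µM ATP; series mostly up to about 57 µM; % is scaled to controls: 0 for no effect and ±100 for the full control effect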)
Outline: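 qHTS titrations with 15 min compound pre-incubation before adding ATP (10 uM final). Read-out: AlphaScreen of Ser73-phosphorylated biotin-GST-cJun using HepG2 lysate JNK3 activated by IL-1β and TNFα.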

[6] = molecular target: Cytochrome P450 3A4 (Homo sapiens) (UniProt P08684); test: qHTS Assay for Inhibitors and Substrates of Cytochrome P450 3A4 (AID 884); also: series mostly up to about 57 µM; % is scaled to controls: 0 for no effect and ±100 for the full control effect; nearly all actives have a fitted effect of over 50% in size
Outline: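 Luminescent readout of luciferin produced by CYP3A4 (20 nM) dealkylation of Luciferin-PPXE, 25 uM (its KM). NADPH-driven reaction ran 60 min at RT after 10 min compound preincubation; data scaled to 57 uM ketoconazole as 100% inhibition.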

[7] = qHTS Assay for Inhibitors of Fructose-1,6-bisphosphate Aldolase from Giardia Lamblia: Giardia lamblia growth inhibition (AID 2785); also: % is scaled to controls: 0 for no effect and ±100 for the full control effect; nearly all actives have a fitted effect of over 70% in size
Outline: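 Whole-parasite growth test: Giardia WB trophozoites in TYI-S-33 (pH 7.0), 100 per well, incubated 48 h at 37C with compound. ATP content was read by ATPlite luminescence.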

[8] = qHTS Assay for Inhibitors of Fructose-1,6-bisphosphate Aldolase from Giardia Lamblia: Mammalian cellular toxicity (AID 2786);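 also: compound exposure lasted 48 h before reading; % is scaled to controls: 0 for no effect and ±100 for the full control effect; nearly all actives have a fitted effect of over 60% in size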
Outline: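 Mammalian cytotoxicity surrogate: Chinese hamster ovary cells exposed to compound for 48 h at 37 °C. Cellular ATP then measured with ATPlite reagent, 20 min incubation.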

[9] = molecular target: Tyrosyl-DNA phosphodiesterase 1 (Homo sapiens) (UniProt Q9NUW8); test: Confirmation Assay for Inhibitors of Tyrosyl-DNA Phosphodiesterase (TDP1) (AID 489007); details: recombinant human TDP1 enzymatic activity, dose-response; also: potency is read from the fitted curve at half-maximal effect; nearly all actives have a fitted effect of over 40% in size
Outline: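 Compounds are preincubated 15 min at room temperature with 1 nM recombinant human Tdp1. The reaction starts on adding 15 nM FITC-phosphotyrosine DNA substrate, runs 5 min, and is detected by AlphaScreen beads after 10 min.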

[10] = molecular target: Tumor susceptibility gene 101 protein (Homo sapiens) (UniProt Q99816); test: qHTS Assay for Iinhibitors of HIV-1 Budding by Blocking the Interaction of PTAP/TSG101: Hit Validation (AID 651600); also: potency is read from the fitted curve at half-maximal effect; nearly all actives have a fitted effect of over 70% in size
Outline: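 Fluorescence polarization binding assay: Tsg101 binding domain (10 uM) mixed with compounds and FITC-labeled PTAP peptide (50 nM) in HEPES pH 7.5, 0.15 M NaCl, 0.01% Tween 20, EDTA, TCEP; 20 min at r.t.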

[11] = molecular target: Phosphoglycerate kinase, glycosomal (Trypanosoma brucei brucei) (UniProt P07378); test: qHTS for inhibitors of Phosphogylcerate Kinase: Hit Validation Screen (AID 686980); details: TbPGK coupled GAPDH assay, Kinase-Glo luminescence; also: potency is read from the fitted curve at half-maximal effect; nearly all actives have a fitted effect of over 65% in size
Outline: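 Recombinant glycosomal PGK reaction used 1,3-bisphosphoglycerate generated in-well by GAPDH (100nM final) in 100mM TEA pH 7.6, 5mM MgCl2, 0.01% Tween-20. After 60 minutes at room temperature, ATP was read by Kinase-Glo Plus luminescence end-point.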

[12] = molecular target: DNA polymerase iota (Homo sapiens) (UniProt Q9UNA4); test: qHTS for Inhibitors of Polymerase Iota: Confirmatory Assay for Cherry-picked Compounds (AID 720496); details: Pol iota primer extension, TAMRA/BHQ fluorescence; also: potency is read from the fitted curve at half-maximal effect
Outline: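 Extension of a quenched TAMRA-reporter/BHQ-2-template DNA substrate (50 nM) by 10 nM Pol iota after 15 min compound preincubation. Strand-displacement fluorescence (525/598 nm) was read kinetically at 0 and 10 min. Buffer-only wells served as negative control.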

[13] = molecular target: Flap endonuclease 1 (Homo sapiens) (UniProt P39748); test: qHTS Assay for the Inhibitors of FEN1: Confirmatory Assay for Cherry-picked Compounds (AID 720498); details: FEN1 flap cleavage, TAMRA/BHQ2 fluorogenic DNA substrate; also: potency is read from the fitted curve at half-maximal effect; nearly all actives have a fitted effect of over 60% in size
Outline: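 Human FEN1 (10 nM reagent) was preincubated with compounds for 15 min at room temperature, then 50 nM final double-flap DNA substrate (5'-TAMRA flap, BHQ-2 quencher strand) was added. Fluorescence (ex 525/em 598 nm) was read at 0 and 15 min.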

[14] = molecular target: DNA polymerase eta (Homo sapiens) (UniProt Q9Y253); test: qHTS for Inhibitors of Polymerase Eta: Confirmatory Assay for Cherry-picked Compounds (AID 720502); details: Pol eta primer extension, TAMRA/BHQ fluorescence, 10 min; also: potency is read from the fitted curve at half-maximal effect
Outline: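 Quenched-fluorescence replication assay: 10 nM Pol eta, 50 nM substrate final, 15 min compound preincubation at room temperature, 10 min kinetic reaction read at 525/598 nm.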

Sequence of Rap guanine nucleotide exchange factor 3 (Homo sapiens) (O95398 whole entry, looked up): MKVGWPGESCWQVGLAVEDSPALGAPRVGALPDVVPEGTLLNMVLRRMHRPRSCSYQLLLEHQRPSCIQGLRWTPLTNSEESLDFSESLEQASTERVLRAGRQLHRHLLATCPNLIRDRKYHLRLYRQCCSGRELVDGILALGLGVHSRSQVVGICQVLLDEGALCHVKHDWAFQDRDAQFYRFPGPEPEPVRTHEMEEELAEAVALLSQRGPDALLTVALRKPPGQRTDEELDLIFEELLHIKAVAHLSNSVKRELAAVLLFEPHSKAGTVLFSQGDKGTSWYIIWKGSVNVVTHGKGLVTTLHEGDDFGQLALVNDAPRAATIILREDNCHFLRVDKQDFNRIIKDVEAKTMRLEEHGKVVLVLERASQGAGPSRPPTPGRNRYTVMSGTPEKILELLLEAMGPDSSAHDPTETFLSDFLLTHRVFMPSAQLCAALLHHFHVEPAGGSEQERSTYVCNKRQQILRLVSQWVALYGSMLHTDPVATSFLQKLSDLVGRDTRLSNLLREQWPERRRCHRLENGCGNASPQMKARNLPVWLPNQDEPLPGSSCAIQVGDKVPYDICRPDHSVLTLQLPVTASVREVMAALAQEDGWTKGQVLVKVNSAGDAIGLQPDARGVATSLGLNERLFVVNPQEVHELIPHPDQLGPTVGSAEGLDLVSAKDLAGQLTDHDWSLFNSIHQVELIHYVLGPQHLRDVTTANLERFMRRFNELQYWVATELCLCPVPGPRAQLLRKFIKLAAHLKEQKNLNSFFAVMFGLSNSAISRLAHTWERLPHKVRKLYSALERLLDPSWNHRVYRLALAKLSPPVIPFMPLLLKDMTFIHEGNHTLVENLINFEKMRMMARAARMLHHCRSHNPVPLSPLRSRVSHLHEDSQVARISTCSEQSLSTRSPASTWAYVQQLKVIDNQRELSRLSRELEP
Sequence of Rap guanine nucleotide exchange factor 4 (Homo sapiens) (Q8WZA2 whole entry, looked up): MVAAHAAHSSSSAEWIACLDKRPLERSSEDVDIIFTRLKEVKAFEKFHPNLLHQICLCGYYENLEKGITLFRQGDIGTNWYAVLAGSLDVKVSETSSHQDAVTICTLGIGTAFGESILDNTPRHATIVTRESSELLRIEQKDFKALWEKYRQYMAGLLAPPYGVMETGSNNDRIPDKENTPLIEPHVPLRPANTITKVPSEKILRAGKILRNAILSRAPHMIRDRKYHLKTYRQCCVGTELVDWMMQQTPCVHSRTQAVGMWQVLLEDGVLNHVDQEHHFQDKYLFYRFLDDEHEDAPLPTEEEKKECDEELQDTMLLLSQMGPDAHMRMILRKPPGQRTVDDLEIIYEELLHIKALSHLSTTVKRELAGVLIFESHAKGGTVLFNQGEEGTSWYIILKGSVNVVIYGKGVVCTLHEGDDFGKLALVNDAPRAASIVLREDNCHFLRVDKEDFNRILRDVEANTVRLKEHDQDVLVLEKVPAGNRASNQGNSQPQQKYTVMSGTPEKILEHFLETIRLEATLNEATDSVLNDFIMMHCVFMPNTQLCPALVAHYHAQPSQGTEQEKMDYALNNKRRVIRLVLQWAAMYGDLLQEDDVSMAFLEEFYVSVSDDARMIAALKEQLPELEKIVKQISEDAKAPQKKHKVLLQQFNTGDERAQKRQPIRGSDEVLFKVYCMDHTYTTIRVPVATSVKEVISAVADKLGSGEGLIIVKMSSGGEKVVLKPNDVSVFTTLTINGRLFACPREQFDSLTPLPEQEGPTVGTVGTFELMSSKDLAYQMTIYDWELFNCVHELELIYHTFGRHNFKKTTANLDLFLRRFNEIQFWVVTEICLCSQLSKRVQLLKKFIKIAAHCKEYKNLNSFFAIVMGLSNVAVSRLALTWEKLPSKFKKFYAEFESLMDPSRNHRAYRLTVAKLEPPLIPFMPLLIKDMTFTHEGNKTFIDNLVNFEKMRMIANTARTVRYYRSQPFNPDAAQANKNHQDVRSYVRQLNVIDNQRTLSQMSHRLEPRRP
Sequence of Tyrosyl-DNA phosphodiesterase 1 (Homo sapiens) (Q9NUW8 whole entry, looked up): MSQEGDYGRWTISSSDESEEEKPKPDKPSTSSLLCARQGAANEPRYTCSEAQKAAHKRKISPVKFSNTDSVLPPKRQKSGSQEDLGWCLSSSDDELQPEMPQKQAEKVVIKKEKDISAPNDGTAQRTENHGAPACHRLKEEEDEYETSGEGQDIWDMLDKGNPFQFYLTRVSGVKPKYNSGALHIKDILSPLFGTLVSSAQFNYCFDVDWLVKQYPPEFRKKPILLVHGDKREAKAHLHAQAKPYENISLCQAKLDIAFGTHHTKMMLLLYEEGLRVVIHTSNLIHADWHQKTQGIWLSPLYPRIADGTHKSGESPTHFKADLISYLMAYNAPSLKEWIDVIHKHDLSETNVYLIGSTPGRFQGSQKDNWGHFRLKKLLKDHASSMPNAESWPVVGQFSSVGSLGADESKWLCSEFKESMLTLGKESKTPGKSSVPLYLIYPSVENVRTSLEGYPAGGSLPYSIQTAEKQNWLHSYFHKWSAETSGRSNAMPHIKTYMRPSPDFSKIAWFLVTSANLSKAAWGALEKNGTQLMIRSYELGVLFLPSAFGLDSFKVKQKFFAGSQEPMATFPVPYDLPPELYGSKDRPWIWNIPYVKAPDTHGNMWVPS
Sequence of DNA polymerase iota (Homo sapiens) (Q9UNA4 whole entry, looked up): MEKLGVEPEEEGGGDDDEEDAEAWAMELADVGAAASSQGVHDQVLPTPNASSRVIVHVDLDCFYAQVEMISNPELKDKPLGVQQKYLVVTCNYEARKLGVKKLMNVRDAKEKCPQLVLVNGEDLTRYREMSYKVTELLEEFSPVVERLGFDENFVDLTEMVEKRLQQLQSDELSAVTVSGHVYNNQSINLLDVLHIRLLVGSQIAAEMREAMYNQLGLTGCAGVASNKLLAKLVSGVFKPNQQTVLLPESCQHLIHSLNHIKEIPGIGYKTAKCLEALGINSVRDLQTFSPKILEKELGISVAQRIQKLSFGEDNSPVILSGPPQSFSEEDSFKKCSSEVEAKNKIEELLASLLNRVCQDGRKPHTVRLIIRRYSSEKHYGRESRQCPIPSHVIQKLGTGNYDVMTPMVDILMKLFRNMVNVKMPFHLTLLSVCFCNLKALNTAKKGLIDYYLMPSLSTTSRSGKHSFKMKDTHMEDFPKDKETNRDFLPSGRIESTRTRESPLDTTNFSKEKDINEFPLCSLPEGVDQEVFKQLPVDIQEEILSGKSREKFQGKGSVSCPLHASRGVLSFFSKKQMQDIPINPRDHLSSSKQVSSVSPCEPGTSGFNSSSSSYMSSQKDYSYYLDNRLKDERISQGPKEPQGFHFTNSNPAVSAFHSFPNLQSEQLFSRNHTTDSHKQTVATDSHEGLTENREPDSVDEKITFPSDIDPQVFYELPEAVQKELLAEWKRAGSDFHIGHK
Sequence of Tumor susceptibility gene 101 protein (Homo sapiens) (Q99816 whole entry, looked up, the tested form may be a part): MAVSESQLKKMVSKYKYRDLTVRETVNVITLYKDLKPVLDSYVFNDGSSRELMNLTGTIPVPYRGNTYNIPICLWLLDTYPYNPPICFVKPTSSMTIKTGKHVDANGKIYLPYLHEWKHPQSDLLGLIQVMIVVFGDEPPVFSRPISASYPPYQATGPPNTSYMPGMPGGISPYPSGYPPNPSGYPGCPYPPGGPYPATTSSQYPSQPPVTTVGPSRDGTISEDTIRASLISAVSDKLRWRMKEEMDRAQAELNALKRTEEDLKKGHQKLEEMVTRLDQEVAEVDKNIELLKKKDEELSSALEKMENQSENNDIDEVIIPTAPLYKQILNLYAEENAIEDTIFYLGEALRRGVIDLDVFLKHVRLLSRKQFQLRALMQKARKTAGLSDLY
Sequence of Flap endonuclease 1 (Homo sapiens) (P39748 whole entry, looked up): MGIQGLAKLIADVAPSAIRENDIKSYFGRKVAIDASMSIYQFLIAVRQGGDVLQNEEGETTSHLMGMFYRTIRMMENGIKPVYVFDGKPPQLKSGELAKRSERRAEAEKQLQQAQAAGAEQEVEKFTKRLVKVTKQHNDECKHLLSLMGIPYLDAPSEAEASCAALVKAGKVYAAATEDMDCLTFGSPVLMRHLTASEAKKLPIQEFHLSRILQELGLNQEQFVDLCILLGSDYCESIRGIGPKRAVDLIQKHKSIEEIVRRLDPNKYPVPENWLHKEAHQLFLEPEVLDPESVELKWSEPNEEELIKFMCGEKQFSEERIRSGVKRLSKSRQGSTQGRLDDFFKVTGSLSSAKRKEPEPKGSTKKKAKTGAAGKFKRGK
Sequence of Phosphoglycerate kinase, glycosomal (Trypanosoma brucei brucei) (P07378 whole entry, looked up): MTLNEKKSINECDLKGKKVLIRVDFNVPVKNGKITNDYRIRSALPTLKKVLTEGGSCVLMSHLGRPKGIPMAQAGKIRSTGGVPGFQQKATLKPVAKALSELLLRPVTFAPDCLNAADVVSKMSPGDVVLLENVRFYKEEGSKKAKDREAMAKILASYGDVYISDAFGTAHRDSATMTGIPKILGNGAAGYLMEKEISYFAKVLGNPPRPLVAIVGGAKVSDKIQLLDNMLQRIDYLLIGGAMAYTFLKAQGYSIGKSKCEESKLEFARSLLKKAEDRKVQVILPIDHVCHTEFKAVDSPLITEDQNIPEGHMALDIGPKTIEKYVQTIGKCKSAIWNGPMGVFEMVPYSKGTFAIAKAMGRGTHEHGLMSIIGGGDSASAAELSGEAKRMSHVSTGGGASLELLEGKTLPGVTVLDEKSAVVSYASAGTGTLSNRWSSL
Sequence of Cytochrome P450 3A4 (Homo sapiens) (P08684 whole entry, looked up): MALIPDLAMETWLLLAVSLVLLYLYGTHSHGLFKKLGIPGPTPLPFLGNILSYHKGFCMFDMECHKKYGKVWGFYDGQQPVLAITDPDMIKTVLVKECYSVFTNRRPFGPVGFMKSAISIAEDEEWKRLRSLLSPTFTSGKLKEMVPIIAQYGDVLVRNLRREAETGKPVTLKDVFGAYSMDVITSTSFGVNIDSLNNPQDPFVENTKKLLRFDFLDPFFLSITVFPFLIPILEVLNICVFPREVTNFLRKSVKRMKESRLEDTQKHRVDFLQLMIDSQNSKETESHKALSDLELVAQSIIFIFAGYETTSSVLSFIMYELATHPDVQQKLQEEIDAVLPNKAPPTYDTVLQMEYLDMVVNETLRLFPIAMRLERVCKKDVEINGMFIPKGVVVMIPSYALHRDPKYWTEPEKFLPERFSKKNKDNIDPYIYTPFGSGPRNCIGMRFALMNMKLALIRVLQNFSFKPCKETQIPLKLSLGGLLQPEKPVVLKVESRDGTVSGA

CC(=O)NC(c1ccc(Cl)cc1Cl)c1ccc2cccnc2c1O (stereo not given)
inactive: Potency [1] | Potency [2] | Potency [3] | Potency [4]

N=C1S/C(=C\c2ccco2)C(=O)N1c1ccc2c(c1)OCO2
inactive: Potency [1] | Potency [2] | Potency [3] | Potency [4]

CCOc1cnc(-c2c(-c3ccccc3Cl)noc2C)o1
inactive: Potency [1] | Potency [2] | Potency [3] | Potency [4]

Cc1cccc(NC(=S)N2CCN(S(=O)(=O)c3cccc(F)c3)CC2)c1
inactive: Potency [1] | Potency [2] | Potency [3] | Potency [4]

CC1=C(C(=O)OCc2ccccc2)C(c2ccc(C(C)(C)C)cc2)NC(=O)N1CCCCCC(=O)O (stereo not given)
inactive: Potency [5] | Potency [6] | Potency [1] | Potency [2] | Potency [3] | Potency [4]

CCCCc1ccc(NC(=O)CN2C(=O)C3CCCCC3C2=O)cc1 (stereo not given)
inactive: Potency [1] | Potency [2] | Potency [3] | Potency [4]

Cc1ccc(C)c(Cn2nc(-c3ccccc3)ccc2=O)c1
inactive: Potency [1] | activation [2] -4.57% [at 17.1 µM, percent relative to cAMP agonist control] | activity change, negative = inhibition [3] 14.9% [at 30.8 µM] | activation [4] 3.62% [at 30.8 µM]

C[C@@H]1CCCCCCCCC(=O)OCCN1C(=O)OC(C)(C)C
inactive: Potency [1] | Potency [2] | Potency [3] | Potency [4]

COc1ccccc1OCCOc1ccc(/C=C2\C(=N)N3N=C(S(C)(=O)=O)SC3=NC2=O)cc1
inactive: Potency [1] | Potency [2] | Potency [3] | Potency [4]

COC1=C/C(=C/c2c(N)n3nc(-c4ccc(C)cc4)sc3nc2=O)C=CC1=O
inactive: Potency [1] | Potency [2] | Potency [3] | Potency [4]

CCN(CC(=O)Nc1ccccc1C(=O)NC1CC1)Cc1cccs1
inactive: Potency [1] | Potency [2] | Potency [3] | Potency [4]

CCOC(=O)C1=C(C)NC(C)=C(C(=O)OCC)C1C(=O)OCC(=O)NCc1ccc(F)cc1
inactive: Potency [1] | Potency [2] | Potency [3] | Potency [4]

CCCCC[C@H](C)N1C[C@@H](COCc2ccccc2)Oc2cc(N3CC[C@H](N(C)C)C3)ccc2S1(=O)=O
inactive: Potency [1] | Potency [2] | Potency [4]

CCCCC[C@H](C)N1C[C@H](COCc2ccccc2)Oc2cc(N3CCC[C@H]3C(N)=O)ccc2S1(=O)=O
inactive: Potency [1] | Potency [2] | Potency [3] | Potency [4]

CCCN(CC(=O)Nc1ccccc1C)C(=O)c1oc2ccc(OCC)cc2c1C
inactive: Potency [1] | Potency [2] | Potency [4]

Nc1ccc2nc3c(=O)[nH]c(=S)[nH]c3nc2c1
inactive: outcome [7] | outcome [8] | Potency [3]
active: Potency [9] 39.8 µM | Potency [10] 18.3 µM | Potency [11] 16.3 µM | Potency [12] 33.6 µM | Potency [13] 67.5 µM | Potency [14] 19 µM | Potency [1] 79.4 µM | Potency [2] 100 µM | Potency [4] 44.7 µM

COc1ccc(-c2nn(-c3ccccc3)cc2/C=C2/SC(=S)N(CCCC(=O)O)C2=O)c(C)c1
active: Potency [12] 75.2 µM | Potency [13] 47.8 µM
inactive: Potency [1] | Potency [2] | Potency [3] | Potency [4]

CCOc1cc(C)c(-c2onc(C(F)(F)F)c2-c2csc(C)n2)c(O)c1
inactive: Potency [1] | Potency [2] | Potency [3] | Potency [4]

COc1ccc(C(=O)c2ccccc2Cl)cc1OC
inactive: Potency [1] | Potency [2] | Potency [4]

O=C(NCCc1ccccc1)c1cccc(NC(=O)c2ccccc2)c1
inactive: Potency [1] | Potency [2] | Potency [3] | Potency [4]

COc1cnc(N(C)C)nc1Sc1cccc(Cl)c1
inactive: Potency [1] | activation [2] 2.02% [at 17.1 µM, percent relative to cAMP agonist control] | activity change, negative = inhibition [3] -24.7% [at 30.8 µM] | activation [4] -4.79% [at 30.8 µM]

O=C1C(=Cc2cn(-c3ccccc3)nc2-c2ccc(OCc3ccc(Cl)cc3)cc2)SC(=S)N1CCS(=O)(=O)O
inactive: Potency [1] | Potency [2] | Potency [3]
active: Potency [4] 50.1 µM

CN(N=Nc1ccc([N+](=O)[O-])cc1)c1ccccc1
inactive: Potency [3]
active: Potency [10] 13 µM | Potency [1] 112 µM | Potency [2] 100 µM

COc1cc(/C=C/[N+](=O)[O-])ccc1OCc1cccc(C(=O)O)c1
active: Potency [9] 79.4 µM
inactive: Potency [1] | Potency [2] | Potency [3] | Potency [4]

COc1ccccc1-c1nc2ccccc2n(CC(C)C)c1=O
inactive: Potency [1] | Potency [2] | Potency [4]

CCCCC[C@@H](C)N1C[C@H](COCc2ccccc2)Oc2cc(N3CC[C@H](N(C)C)C3)ccc2S1(=O)=O
inactive: Potency [1] | Potency [2] | Potency [4]

C=C1SC(Nc2c(C)cccc2C)=NC12CCCCC2
inactive: Potency [1] | Potency [2] | Potency [3] | Potency [4]

O=C(Nc1ccncc1)c1cc2ccccc2cc1O
inactive: Potency [1] | Potency [2] | Potency [3] | Potency [4]
